The campaign covered roughly 310,000 compounds. About 14,000 (4.5%) showed an effect of 50% or more. The effect is printed as a negative number. Shown is part of a subset that was picked to be rich in strong results.
What follows are compounds tested against human ether-à-go-go-related gene (hERG) potassium channel (human, UniProt Q12809) (assay: primary screen, population patch clamp on CHO cells stably expressing hERG; higher = less effect of the substance).
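Note: peak tail current of the secondary pulse compared with the same well before compound.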

Sequence of human ether-à-go-go-related gene (hERG) potassium channel (Q12809 whole entry, looked up): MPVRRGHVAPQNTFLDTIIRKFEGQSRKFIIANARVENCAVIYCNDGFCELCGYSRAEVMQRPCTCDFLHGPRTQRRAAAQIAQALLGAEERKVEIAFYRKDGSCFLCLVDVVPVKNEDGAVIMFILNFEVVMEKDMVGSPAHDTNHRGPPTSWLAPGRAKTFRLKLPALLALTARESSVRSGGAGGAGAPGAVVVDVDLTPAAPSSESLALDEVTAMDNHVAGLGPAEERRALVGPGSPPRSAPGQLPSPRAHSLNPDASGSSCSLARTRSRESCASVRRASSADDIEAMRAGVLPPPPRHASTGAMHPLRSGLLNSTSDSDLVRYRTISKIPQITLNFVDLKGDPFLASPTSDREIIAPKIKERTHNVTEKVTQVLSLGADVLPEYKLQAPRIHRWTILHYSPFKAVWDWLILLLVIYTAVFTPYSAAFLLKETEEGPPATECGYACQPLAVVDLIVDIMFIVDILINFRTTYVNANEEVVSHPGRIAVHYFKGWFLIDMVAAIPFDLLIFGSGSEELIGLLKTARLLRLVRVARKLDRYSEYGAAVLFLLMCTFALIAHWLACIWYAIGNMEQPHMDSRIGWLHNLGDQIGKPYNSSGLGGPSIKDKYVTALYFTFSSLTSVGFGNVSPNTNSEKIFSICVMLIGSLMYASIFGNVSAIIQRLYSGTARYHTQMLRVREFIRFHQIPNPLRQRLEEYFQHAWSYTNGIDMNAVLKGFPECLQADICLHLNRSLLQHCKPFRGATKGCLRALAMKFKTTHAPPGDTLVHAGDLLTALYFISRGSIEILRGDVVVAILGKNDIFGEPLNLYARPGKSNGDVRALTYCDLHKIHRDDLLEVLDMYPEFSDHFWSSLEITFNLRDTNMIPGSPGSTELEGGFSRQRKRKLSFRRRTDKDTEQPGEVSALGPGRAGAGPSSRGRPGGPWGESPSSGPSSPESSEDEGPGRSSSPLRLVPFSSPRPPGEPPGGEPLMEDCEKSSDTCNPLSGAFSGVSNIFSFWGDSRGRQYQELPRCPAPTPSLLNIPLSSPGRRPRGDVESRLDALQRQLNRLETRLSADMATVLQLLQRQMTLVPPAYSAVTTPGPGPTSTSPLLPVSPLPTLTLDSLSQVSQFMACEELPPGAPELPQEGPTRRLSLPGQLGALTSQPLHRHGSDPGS

SMILES	hERG current change (%, negative = inhibition) at 10uM [%]
CCCc1cc(N2CCCC(C(=O)Nc3ccc(OC)cc3OC)C2)n2ncnc2n1 (stereo not drawn)	-51.4
CCOC(=O)N1CCN(CCC(=O)c2ccc(OC)cc2)CC1.Cl	-18.2
COc1cccc(OCCCCN2CC(C)OC(C)C2)c1.O=C(O)C(=O)O (stereo not drawn)	-4.73
COc1cc(C(=O)NC(C)c2cnn(-c3ccccc3C)c2C)cc(OC)c1OC (stereo not drawn)	-51
COC(=O)c1cc(S(=O)(=O)NCC2CCN(CCc3ccc(OC)cc3)CC2)cn1C	-61.2
COc1ccc(CN2C(=O)c3cccnc3C2=O)cc1S(=O)(=O)N1CCOc2ccc(C)cc21	-11.6
CCc1c(C)nc2ncnn2c1N1CCC(C(=O)NCc2ccc3c(c2)OCO3)CC1	-68.7
CC(=O)N1c2ccc(S(=O)(=O)NCC3CCC(C(=O)NCc4ccc(C)o4)CC3)cc2CC1C (stereo not drawn)	-3.13
COc1ccc(NC(=O)CN2CCN(c3ccc(Cl)cc3)CC2)c(OC)c1	-12.7
O=C(CN1CCN(C(=O)c2ccco2)CC1)Nc1ccc(Cl)c(C(F)(F)F)c1	-67.1
CS(=O)(=O)N1CCN(C(=O)Cc2ccc([N+](=O)[O-])cc2)CC1	0.692
O=C(NCc1ccccn1)c1ccc(=O)oc1	1.42
CCOc1ccc(NC(=O)CN2CCN(CC(=O)Nc3cccc(F)c3)CC2)cc1	-86.3
Cc1ccc(C(=O)N/C(=C\c2cccc([N+](=O)[O-])c2)C(=O)OCN2C(=O)c3ccccc3C2=O)cc1	-11
O=C(Nc1cc(Cl)ccc1Cl)c1noc2c1CCCC2	12.4
CCCN(CCC)CCCNC(=O)Cn1cnc2sc(C)c(S(=O)(=O)N3CCCCC3)c2c1=O	9.2
COc1cccc(C(=O)N2CCCC(CCC(=O)NCc3ccc(F)c(F)c3)C2)c1 (stereo not drawn)	-17.5
CCOc1cc2[nH]c(=S)n(CCCN3CCOCC3)c(=O)c2cc1OCC	-18.5
Cc1ccc(CSCC(=O)Nc2cc(S(=O)(=O)N3CCOCC3)ccc2OC(C)C)cc1	-30.5
NS(=O)(=O)c1ccc(CNC(=O)CSc2ccccc2)cc1	14.5
COc1ccc(CNCC(O)(c2ccc(Cl)cc2)c2ccc(Cl)cc2)cc1OC	-30.9

SMILES	hERG current change (%, negative = inhibition) at 10uM [%]
CCCCNCc1cc(Br)c(OCC(=O)NCc2ccccc2)c(OC)c1.Cl	-39.4
Cc1cccc(C(=O)NCC(=O)N2CCN(S(=O)(=O)c3ccccc3)CC2)c1	-10.8
CCc1cccc(OCCOCCN2CCCC2)c1.O=C(O)C(=O)O	-46.1
CCN(CC)c1ccc(/C=C2\SC(N)=NC2=O)cc1	7.42
Cc1ccc(S(=O)(=O)N(C)C)cc1NC(=O)CSc1ncn[nH]1	3.1
O=C(Cc1ccc(S(=O)(=O)N2CCOCC2)s1)NCCOc1ccccc1	-8.35
CCCCn1c(O)c(C(C)=NCCN2CCCCC2)c(=O)[nH]c1=O	-21.7
CCCCCCn1c(O)c(C=NCCN2CCCCC2)c(=O)[nH]c1=O	-51.9
CN(Cc1ccccc1)C(=O)CCS(=O)(=O)c1cc2c(cc1Cl)NC(=O)CO2	-38.9
COc1ccc(C(=O)NC2CC2)cc1OC1CCN(Cc2cnn(C)c2C)CC1	-27.2
COCCn1nnnc1C(c1ccc2ncccc2c1)N1CCN(c2ccccc2F)CC1 (stereo not drawn)	-19.4
CCc1ccccc1S(=O)(=O)Cc1ccc(C(=O)NCc2cccs2)o1	-22.5
COc1ccc(OC)c(/C=C2\Oc3cc(OCC(=O)N4CC(O)C[C@H]4C(=O)O)ccc3C2=O)c1 (stereo partly drawn)	4.97
S=C1NC[C@H](CC2CCCCC2)N1CC1CCCCC1	-8.59
Cc1c(C(=O)N2CCN(c3cccc(Cl)c3)CC2)cccc1[N+](=O)[O-]	-42.5
COc1ccc(CN2CCC(Oc3ccc(C(=O)NCc4ccccn4)cc3)CC2)c(F)c1	-12.6
Cc1cc(-c2ccccc2)nc(SCc2ccc(C(=O)O)o2)n1	-3.89
COCCn1c(C)cc(/C=N/NC(=O)c2cc3ccccc3cc2O)c1C	10.3
CCCC(=O)N1CCN(C2=NS(=O)(=O)c3ccccc32)CC1	-3
CCOc1ncccc1C(=O)NNC(=O)c1cccc(S(=O)(=O)Nc2ccc(OC)cc2)c1	6.87
CCN(CC)C(=O)/C(=C/c1cccc([N+](=O)[O-])c1)NC(=O)c1ccco1	-25.8
